HT1080 IDH1KD tx: qHTS for induction of synthetic lethality in tumor cells producing 2HG: qHTS for the HT-1080-IDH1KD cell line | Potency, µM (series often up to 46.1 µM), hits mostly cytotoxic | AID 686971, 2013 | HT-1080 IDH1 knockdown viability, ATP luminescence, 48 h | 360,000 tested, 2% active
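Luminescent ATP read-out (CellTiter-Glo, 10 min at room temperature) after 48 h compound exposure at 37 °C gave viability of IDH1-knockdown HT-1080 cells. Activity was normalised to DMSO and cell-free wells, then fitted as concentration-response curves.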
HT1080-NT tox: qHTS for induction of synthetic lethality in tumor cells producing 2HG: qHTS for the HT-1080-NT fibrosarcoma cell line. HT-1080-NT fibrosarcoma viability, CellTiter-Glo ATP luminescence, 48 h. Potency, µM (doses to about 46.1 µM), usual class: cytotoxic. 360,000 tested, 1.6% active;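 also: NT is the 2HG producing partner of a matched IDH1 knockdown line; nearly all actives have a fitted effect of over 55% in size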
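HT-1080-NT; 750 cells/well; 5% FBS RPMI; 48 h compound, 37 degrees C; CellTiter-Glo luminescence; curve fitting and curve-class assignment.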
KB-3-1 tox: qHTS assay for MDR1-selective chemotherapeutics: Primary screen using the parental adenocarcinoma cell KB-3-1; KB-3-1 viability, CellTiter-Glo ATP luminescence, 72 h; Potency, µM (doses to about 46.1 µM), usual class: cytotoxic; AID 1347075, 2019; 400,000 tested, 1.4% active; also: nearly all actives have a fitted effect of over 60% in size
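Parental KB-3-1 adenocarcinoma cells in phenol-red-free DMEM with 10% FBS were pin-treated with compounds at several concentrations, incubated 72 h at 37 °C, and viability read by CellTiter-Glo luminescence; concentration-effect curves were fitted after normalization.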
TDP1 cell noCPT: qHTS for Inhibitors of human tyrosyl-DNA phosphodiesterase 1 (TDP1): qHTS in cells in absence of CPT. DT40 Tdp1-/- hTDP1 cells, no CPT, ATP luminescence, 48 h. Potency, µM (highest dose often 46.2 µM), most hits filed as inhibitors. 420,000 tested, 15% active. AID 686978, 2013; also: nearly all actives have a fitted effect of over 55% in size
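Growth kinetics read by CellTiter-Glo luminescence after ≥48 hr at 37 °C. Cells: DT40 Tdp1-/- stably carrying human TDP1, 400 per well, compound exposure in the absence of CPT (DMSO vehicle).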
DT40 TDP1 CPT: qHTS for Inhibitors of human tyrosyl-DNA phosphodiesterase 1 (TDP1): qHTS in cells in presence of CPT; chicken DT40 Tdp1-/-;hTDP1 cells + 20 nM CPT, ATP luminescence, 48 h; Potency, µM (top dose mostly 46.2 µM), most hits filed as inhibitors; 420,000 tested, 12% active; AID 686979, 2013; also: nearly all actives have a fitted effect of over 55% in size
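Chicken DT40 Tdp1-/- cells complemented with human TDP1, 400 cells/well, exposed to compounds plus 20 nM camptothecin for at least 48 h at 37 C; viability read as ATP content by CellTiter-Glo luminescence.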
KB-V1 cytotox: qHTS assay for MDR1-selective chemotherapeutics: Primary screen using the drug-selected MDR subline cells KB-V1 | KB-V1 MDR cells viability, CellTiter-Glo, 72 h | Potency, µM (series often up to 46.1 µM), usual class: cytotoxic | 400,000 tested, 3.4% active | AID 1347076, 2019; also: nearly all actives have a fitted effect of over 60% in size
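Drug-selected KB-V1 cells, grown in DMEM lacking phenol red with 10% FBS, receive compound titrations; after three days at 37 degrees C, surviving cell ATP is quantified by CellTiter-Glo luminescence and responses normalized and curve-fitted.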
A number is an active result; i = inactive; ? = inconclusive; nt = no result shown; [ ] = remark or other dose. Compounds with a hit are over-represented: about 19% of the library has one in this group of screens. Calls follow the shape of the dose curve; as a rule, active = well fitted curve in the direction sought with a large enough effect; inconclusive = small, poorly fitted or top-dose-only effect, or another doubt; inactive = no such curve, though single readings can be large; an effect the other way counts as inactive or inconclusive.

SMILES | HT1080 IDH1KD tx | HT1080-NT tox | KB-3-1 tox | TDP1 cell noCPT | DT40 TDP1 CPT | KB-V1 cytotox
O=C1[C@H]2CCCC[C@H]2C(=O)N1CCCCN1CCN(c2nsc3ccccc23)CC1 | ? | 23µM | ? | 13µM | 21µM | i
COc1ccccc1OCC(=O)Nc1c(C(=O)c2ccc(F)cc2)oc2ccccc12 | nt | nt | ? | nt | nt | i
Cc1ccc(S(=O)(=O)Nc2ccc(Cl)cc2O)cc1 | ? | ? | ? | ? | ? | 21µM
CCN(Cc1ccccc1)C(=O)CCc1nc(CN2CCN(C(=O)c3ccc([N+](=O)[O-])cc3)CC2)no1 | i | i | i | ? | ? | i
CC(=O)Nc1cccc(Oc2cc(C#N)c(C#N)cc2N2CCCCCC2)c1 | ? | ? | ? | ? | ? | 23µM
CN(C)c1ccc(/C=C/c2ccnc3c(Cl)cccc23)cc1 | nt | nt | 16µM | 7.9µM | 11µM | ?
Cc1ccc(SC(C)C(=O)Nc2ccccc2C(=O)N2CCOCC2)cc1 (stereo not drawn) | i | i | i | i | i | i
COC(=O)N1CCCCC1c1cc(C(=O)N2CCOCC2)no1 (stereo not drawn) | i | i | i | i | i | i
CCOC(=O)C(C)NC(=O)C1CCN(c2ncnc3c2nc2n3CCCCC2)CC1 (stereo not drawn) | nt | nt | nt | i | ? | nt
CCCOc1ccc(F)cc1-c1cc(C(=O)NCc2cccs2)[nH]n1 | i | i | i | 7.31µM | 23.1µM | ?
COc1ccc(CCNC(=O)CCn2c(=O)c3ccccc3n(Cc3ccccc3F)c2=O)cc1OC | nt | nt | i | 12µM | 15µM | i
COc1ccc2c(c1)Cc1sc(NC(=O)c3cccs3)nc1-2 | i | ? | i | 20.6µM | ? | i
COc1ccccc1CNC(=O)C(=O)NCCC1CCCCN1S(=O)(=O)c1ccc(C)cc1 (stereo not drawn) | i | i | i | ? | ? | i
Cn1c(=O)cc(OCC(=O)NCCCN2CCN(c3cccc(Cl)c3)CC2)c2ccccc21 | i | i | i | 16µM | ? | i
Cc1ccc(S(=O)(=O)N2C[C@@H](C)[C@]3(C2)[C@H](O)[C@H](OC(=O)NCc2ccco2)C[C@H]2C(=O)N(c4ccccc4)C(=O)[C@H]23)cc1 | i | i | i | i | i | i
O=C(Nc1ccc(F)cc1Cl)C1CCN(C(=O)Nc2ccccc2)CC1 | i | i | i | i | i | i
CC(NC(=O)C1CCN(c2nc3ccccc3nc2C(F)(F)F)CC1)c1ccccc1 (stereo not drawn) | nt | nt | i | ? | i | i
COc1c(C(=O)Nc2nnc(C3CC3)s2)csc1Cl | i | i | i | i | i | i
O=C(c1ccccc1)c1cc2cc(Cl)ccc2[nH]1 | i | i | i | i | i | i
Cc1ccc(NC(=O)C(C)NC(=O)OCc2ccccc2)cc1C (stereo not drawn) | i | i | i | i | i | i
O=C(Nc1nc2ccccc2s1)c1cc(-c2ccccc2)nn1-c1ccccc1 | ? | i | ? | 10µM | ? | 21µM
O=C(NCCC1=CCCCC1)Nc1ccc2nsnc2c1 | ? | i | i | 10µM | ? | i
COC(=O)c1ccc2nc(C3CCCCC3)c(Cc3ccccc3C(F)(F)F)n2c1 | ? | ? | i | ? | ? | ?
COC(=O)c1ccccc1NC(=S)NC(=O)c1ccccc1C | ? | i | i | i | 23.1µM | i
O=C(Nc1cccc(S(=O)(=O)N2CCCCC2)c1)c1ccc([N+](=O)[O-])o1 | 5.2µM | 10µM | ? | 4.1µM | 6.5µM | ?
SMILES | HT1080 IDH1KD tx | HT1080-NT tox | KB-3-1 tox | TDP1 cell noCPT | DT40 TDP1 CPT | KB-V1 cytotox
CCOC(=O)C1(C)CCCN(C(=O)c2ccc3c(c2)CCO3)C1 (stereo not drawn) | i | i | i | i | i | i
CCC(=O)N1c2ccccc2CC1C(=O)NCCc1ccccc1C (stereo not drawn) | nt | nt | i | i | ? | i
CC(C)Cn1c(N)c(C(=O)CSc2ncccn2)c(=O)n(C)c1=O | i | i | i | 10µM | ? | ?
CCOc1ccc(NC(=O)c2cn3c4c(ccc(Cl)c4c2=O)OC(C)C3)cc1 (stereo not drawn) | nt | nt | i | i | i | i
CCCn1c(N)c(C(=O)CSc2nc3ccccc3s2)c(=O)[nH]c1=O | ? | i | ? | 16µM | 21µM | ?
O=c1c2ccccc2nnn1CSc1nnnn1-c1ccc(O)cc1 | i | i | i | ? | i | i
COc1ccc(CC(=O)Nc2ccncc2Cl)cc1 | i | i | i | 1.8µM | 4.6µM | i
